PubChem BioAssay
Calls of active or inactive are those of the source.

Columns and labels:
Albumin (Bos taurus) = Albumin (Bos taurus) (UniProt P02769); test: bovine serum albumin binders on microarray, profiling panel, artefact control for SMM control protein annotation, biochemical, small-molecule microarray, Alexa647 label, 635/667 nm fluorescence (AID 1118); conditions: BSA-A647 binding, fluorescence 635 nm, higher = more signal;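 also: score merges 667 nm emission intensity and signal-to-noise per printed compound spot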
Chain of Albumin (Bos taurus) (P02769 whole entry, looked up): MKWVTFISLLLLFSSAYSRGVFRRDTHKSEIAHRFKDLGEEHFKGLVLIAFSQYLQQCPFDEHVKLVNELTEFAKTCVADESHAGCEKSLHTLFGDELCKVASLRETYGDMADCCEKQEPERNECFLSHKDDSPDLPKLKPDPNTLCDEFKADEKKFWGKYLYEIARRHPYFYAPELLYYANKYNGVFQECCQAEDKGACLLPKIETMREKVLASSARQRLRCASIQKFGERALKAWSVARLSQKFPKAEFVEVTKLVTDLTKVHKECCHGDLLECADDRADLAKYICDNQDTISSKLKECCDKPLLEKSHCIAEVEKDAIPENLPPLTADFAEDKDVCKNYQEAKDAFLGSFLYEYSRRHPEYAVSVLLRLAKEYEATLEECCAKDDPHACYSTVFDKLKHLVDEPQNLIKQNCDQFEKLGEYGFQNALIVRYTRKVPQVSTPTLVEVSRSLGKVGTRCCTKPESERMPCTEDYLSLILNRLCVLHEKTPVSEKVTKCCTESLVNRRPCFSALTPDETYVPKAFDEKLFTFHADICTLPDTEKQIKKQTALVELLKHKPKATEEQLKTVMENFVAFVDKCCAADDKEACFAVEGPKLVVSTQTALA

[1] = small-molecule microarray binders of probe aXIP, primary screen, biochemical, NeuroSMM set, 635/667 nm fluorescence (AID 1119); conditions: higher = more signal, called active from +8 up or from −8 down;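 also: probe is the protein aXip251-270 applied at 1 µg/mL to compound-printed slides; binding of probe to printed compounds measured as 667 nm fluorescence plus signal to noise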
[2] = small-molecule binders of probe aNOTCH3, primary screen, biochemical, small-molecule microarray, 635/667 nm fluorescence (AID 1120); conditions: higher = more signal;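 also: probe is a biotin-tagged antibody raised against NOTCH3 rather than NOTCH3 protein; score merges spot fluorescence near 667 nm with spot signal to noise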
[3] = small-molecule binders of probe aNOTCH2, primary screen, biochemical, small-molecule microarray, 635/667 nm fluorescence (AID 1121); conditions: higher = more signal;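 also: score merges feature fluorescence read at 667 nm with its signal to noise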
[4] = target: Carbonic anhydrase 2 (Homo sapiens) (UniProt P00918); test: CAII small-molecule binders, profiling panel, biochemical, small-molecule microarray, Alexa647-labelled CAII (AID 1122); conditions: CAII-A647 binding fluorescence, higher = more signal
[5] = COS7 lysate on small-molecule microarray, probe aHis, 635 nm (AID 1123); conditions: COS7 cell lysate, fluorescence, higher = more signal;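 also: z-score combines 667nm fluorescence intensity with signal-to-noise per printed compound spot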
[6] = compound binding in COS7 lysate, probe aLAP1, primary screen, cell lysate, small-molecule microarray (AID 1124); conditions: probe aLAP1, fluorescence, higher = more signal;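 also: lysate comes from COS7 cells expressing LAP1 and is applied at 0.3 µg/mL; score merges spot fluorescence near 667 nm with signal-to-noise over triplicate slides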
Sam68 (KHDRBS1) = test: Sam68 small-molecule binders, primary screen, biochemical, small-molecule microarray, 635 nm fluorescence (AID 1125); conditions: small-molecule microarray binding, higher = more signal;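 also: score merges 667 nm channel intensity with signal to noise over triplicate slides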
[7] = system: Chordin-like protein 2 (CHRDL2); test: CHRDL2 small-molecule binders, primary screen, biochemical, small-molecule microarray, 635 nm fluorescence (AID 1126); conditions: small-molecule microarray binding, fluorescence 635 nm; higher = more signal;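 also: printed compound slides probed with Chrdl2 protein at 4 µg/mL for 1 h at 4 C; score merges 667 nm emission intensity with signal to noise over three replicate slides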
[8] = target: Concanavalin-A (Canavalia ensiformis) (UniProt P02866); test: ConA small-molecule binders, primary screen, artefact control for SMM control protein annotation, biochemical, small-molecule microarray, Alexa647 label, 635 nm (AID 1127); conditions: ConA-A647 binding fluorescence, higher = more signal;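 also: z combines 667 nm emission intensity with signal-to-noise across three replicate slides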
Chain of Concanavalin-A (Canavalia ensiformis) (P02866 whole entry, looked up): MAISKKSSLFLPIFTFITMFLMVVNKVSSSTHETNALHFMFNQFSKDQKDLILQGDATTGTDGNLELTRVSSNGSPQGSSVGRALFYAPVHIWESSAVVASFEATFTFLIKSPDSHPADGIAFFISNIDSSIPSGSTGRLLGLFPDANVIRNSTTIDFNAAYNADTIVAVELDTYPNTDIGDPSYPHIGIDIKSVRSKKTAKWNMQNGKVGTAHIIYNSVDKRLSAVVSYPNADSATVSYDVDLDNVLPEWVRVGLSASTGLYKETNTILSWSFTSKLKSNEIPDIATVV

[9] = anti-His antibody binders, primary screen, artefact control for SMM control protein annotation, biochemical, small-molecule microarray, 635 nm fluorescence (AID 1128); conditions: anti-His Alexa647 antibody binding, higher = more signal;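 also: score merges feature fluorescence with signal-to-noise for each printed compound spot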
[10] = system: Human papillomavirus type 1a E7 protein (residues 1-88); test: HPV1a E7 small-molecule binders, primary screen, biochemical, small-molecule microarray, residues 1-88, 635 nm (AID 1129); conditions: small-molecule microarray binding, fluorescence 635 nm; higher = more signal
[11] = target: Focal adhesion kinase 1 (Homo sapiens) (UniProt Q05397); test: small-molecule microarray binders of FAK, primary screen, biochemical, 635/667 nm fluorescence, BSA, DTT (AID 1130); conditions: PTK2 binding, 635 nm fluorescence, higher = more signal;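 also: composite of spot emission at 667 nm and signal to noise over triplicate slides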
Chain of Focal adhesion kinase 1 (Homo sapiens) (Q05397 whole entry, looked up): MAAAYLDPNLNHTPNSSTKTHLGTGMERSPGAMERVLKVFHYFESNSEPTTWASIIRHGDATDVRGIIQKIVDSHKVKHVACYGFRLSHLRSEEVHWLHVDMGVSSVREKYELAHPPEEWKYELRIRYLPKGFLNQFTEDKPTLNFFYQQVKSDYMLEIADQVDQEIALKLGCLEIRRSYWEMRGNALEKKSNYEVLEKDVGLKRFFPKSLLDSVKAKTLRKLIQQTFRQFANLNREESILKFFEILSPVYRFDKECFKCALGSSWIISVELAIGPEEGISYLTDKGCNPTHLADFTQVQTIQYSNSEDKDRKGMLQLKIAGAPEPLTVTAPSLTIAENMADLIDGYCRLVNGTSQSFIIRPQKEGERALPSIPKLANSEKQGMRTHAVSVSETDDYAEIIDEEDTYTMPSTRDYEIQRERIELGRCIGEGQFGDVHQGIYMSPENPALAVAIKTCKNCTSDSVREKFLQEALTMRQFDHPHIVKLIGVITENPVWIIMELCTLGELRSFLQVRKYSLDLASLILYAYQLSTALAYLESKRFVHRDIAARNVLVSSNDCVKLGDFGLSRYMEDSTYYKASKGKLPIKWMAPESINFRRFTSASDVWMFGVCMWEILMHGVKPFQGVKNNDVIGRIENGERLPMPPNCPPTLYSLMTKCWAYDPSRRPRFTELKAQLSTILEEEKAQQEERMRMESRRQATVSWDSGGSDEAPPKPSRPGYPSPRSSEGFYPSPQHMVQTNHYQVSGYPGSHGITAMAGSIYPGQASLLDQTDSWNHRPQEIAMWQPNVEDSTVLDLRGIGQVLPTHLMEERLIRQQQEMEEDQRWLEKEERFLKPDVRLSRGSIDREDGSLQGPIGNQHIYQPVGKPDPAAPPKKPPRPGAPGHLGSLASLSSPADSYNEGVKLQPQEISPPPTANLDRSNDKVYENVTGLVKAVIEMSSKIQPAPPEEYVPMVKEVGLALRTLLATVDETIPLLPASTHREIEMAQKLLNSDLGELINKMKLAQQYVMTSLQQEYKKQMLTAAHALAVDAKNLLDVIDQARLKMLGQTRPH

[12] = system: Fibrinogen (Alexa647-labelled); test: fibrinogen binders on compound microarrays, profiling panel, artefact control for SMM control-protein annotation, biochemical, small-molecule microarray, 635/667 nm fluorescence (AID 1131); conditions: fibrinogen-A647 binding fluorescence, higher = more signal;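 also: z-score merges 667 nm fluorescence with per-spot signal-to-noise over triplicate slides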
[13] = target: Follistatin (Homo sapiens) (UniProt P19883); test: follistatin binders on small-molecule microarrays, primary screen, biochemical, small-molecule microarray, 635/667 nm fluorescence (AID 1132); conditions: FST binding, 635 nm fluorescence, higher = more signal
Chain of Follistatin (Homo sapiens) (P19883 whole entry, looked up): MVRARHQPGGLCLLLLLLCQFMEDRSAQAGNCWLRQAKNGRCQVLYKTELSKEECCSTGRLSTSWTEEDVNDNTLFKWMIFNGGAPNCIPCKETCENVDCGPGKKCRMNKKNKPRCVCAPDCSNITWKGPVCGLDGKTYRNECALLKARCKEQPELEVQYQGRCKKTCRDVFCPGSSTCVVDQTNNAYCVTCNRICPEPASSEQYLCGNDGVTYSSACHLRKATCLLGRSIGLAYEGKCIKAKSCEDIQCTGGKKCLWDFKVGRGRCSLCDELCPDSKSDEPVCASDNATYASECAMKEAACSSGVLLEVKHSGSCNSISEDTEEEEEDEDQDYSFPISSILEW

[14] = target: Fibroblast growth factor 2 (Homo sapiens) (UniProt P09038); test: FGF2 binders on small-molecule microarrays, primary screen, biochemical, small-molecule microarray, 635/667 nm fluorescence (AID 1133); conditions: small-molecule microarray binding, FGF2, fluorescence 635/667; higher = more signal
Chain of Fibroblast growth factor 2 (Homo sapiens) (P09038 whole entry, looked up): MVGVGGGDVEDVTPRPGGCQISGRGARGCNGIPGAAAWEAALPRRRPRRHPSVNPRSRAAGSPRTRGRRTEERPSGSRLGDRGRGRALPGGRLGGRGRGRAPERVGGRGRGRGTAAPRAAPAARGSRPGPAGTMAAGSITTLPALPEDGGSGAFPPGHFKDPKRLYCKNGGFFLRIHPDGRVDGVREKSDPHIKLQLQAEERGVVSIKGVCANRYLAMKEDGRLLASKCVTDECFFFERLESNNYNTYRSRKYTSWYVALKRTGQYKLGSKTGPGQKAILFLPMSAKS

[15] = mitochondrial membrane potential change in A549 cells, profiling panel, cell-based, JC-1 fluorescence, basal, 24 h, 100 nL (AID 1138); conditions: higher = more signal;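 also: A549 lung adenocarcinoma cells under basal conditions with no added stimulus; test concentration not given here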
Lefty1 = Lefty1 binders on small-molecule microarrays, primary screen, biochemical, small-molecule microarray, 635/667 nm fluorescence (AID 1139); conditions: small-molecule microarray binding, fluorescence 635/667; higher = more signal
[16] = system: wheat germ agglutinin (Triticum aestivum), Alexa647-labelled; test: wheat germ agglutinin binders on compound microarrays, profiling panel, artefact control for SMM control-protein annotation, biochemical, small-molecule microarray, 635/667 nm fluorescence (AID 1140); conditions: WGA-A647 binding, 635 nm fluorescence, higher = more signal;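 also: score merges 667 nm feature emission with signal to noise over triplicate slides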
[17] = target: Luciferin 4-monooxygenase (Photinus pyralis) (UniProt P08659); test: firefly luciferase enzyme inhibitors, primary screen, biochemical, luminescence, purified enzyme, 2006 set (AID 1141); conditions: SteadyGlo luminescence, 30 min, higher = more signal, called active from +8 up or from −8 down;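 also: cell-free assay with purified firefly luciferase at 100 ng per well in PBS; test concentration not given here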
Chain of Luciferin 4-monooxygenase (Photinus pyralis) (P08659 whole entry, looked up): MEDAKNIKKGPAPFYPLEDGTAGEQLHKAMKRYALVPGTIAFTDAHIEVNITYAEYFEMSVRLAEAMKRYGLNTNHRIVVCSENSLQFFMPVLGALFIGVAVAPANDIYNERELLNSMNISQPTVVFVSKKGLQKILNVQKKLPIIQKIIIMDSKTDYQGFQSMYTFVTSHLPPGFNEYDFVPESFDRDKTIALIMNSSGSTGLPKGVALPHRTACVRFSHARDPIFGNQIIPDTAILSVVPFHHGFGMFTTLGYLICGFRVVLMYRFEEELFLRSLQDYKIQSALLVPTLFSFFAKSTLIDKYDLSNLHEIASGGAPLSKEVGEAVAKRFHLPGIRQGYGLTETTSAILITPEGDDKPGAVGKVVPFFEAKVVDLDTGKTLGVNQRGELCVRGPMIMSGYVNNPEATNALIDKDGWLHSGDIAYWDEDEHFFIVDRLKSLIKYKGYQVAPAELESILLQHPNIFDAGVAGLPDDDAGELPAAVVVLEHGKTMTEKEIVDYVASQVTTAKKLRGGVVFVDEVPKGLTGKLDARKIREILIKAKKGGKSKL

SMILES	composite z-score (Albumin (Bos taurus))	composite Z-score [1]	composite z-score [2]	composite z-score [3]	composite z-score [4]	composite z-score [5]	composite z-score [6]	composite z-score (Sam68 (KHDRBS1))	composite z-score [7]	composite z-score [8]	composite z-score [9]	composite z-score [10]	composite z-score [11]	composite z-score [12]	composite z-score [13]	composite z-score [14]	z-score [15]	composite z-score (Lefty1)	composite z-score [16]	z-score [17]
COCCn1c(C(=O)N(C)C)cc2c1C[C@H]1CN(C(=O)c3ccccc3)[C@@](Cc3ccc(OC)cc3)(C(=O)OC)[C@@H]21	0.507	-0.0775 (inactive)	0.32	0.0323	0.659	2.94	0.294	0.914	-0.545	0.732	1.59	1.04	0.585	0.837	0.571	-0.226	1.66	-0.201	0.94	0.75 (inactive)
CC=CC(O)C1C=CC2C(=O)NC(=O)C2N1Nc1ccc(Cl)cc1Cl (stereo not given)	0.7	1.23 (inactive)	0.033	-0.0698	0.59	1.72	0.465	-0.227	0.853	-0.953	1.78	-0.352	-0.288	-0.419	1.04	-0.0658	0.099	0.15	0.898	-0.158 (inactive)
CC(C)N1C(=O)c2ccccc2[C@@H](C(=O)NCC(F)(F)F)[C@@H]1c1ccc(CO)cc1	-0.826	0.492 (inactive)	-0.1	-0.07	0.587	0.425	-0.282	-0.28	-0.474	0.104	-0.0668	0.0715	0.284	-0.537	0.527	0.0683	1.41	-0.232	-0.348	-0.189 (inactive)
COC(=O)[C@@]1(Cc2ccc(OC)cc2)[C@H]2c3cc(C(=O)N4CCCC4)n(CCn4cc([N+](=O)[O-])nc4C)c3C[C@H]2CN1C(=O)c1ccccc1	1.05	0.146 (inactive)	1.67	1	0.62	3.37	0.913	0.654	0.406	0.716	3.4	1.2	1.07	1	0.116	-0.322	1.33	-0.19	0.907	1.22 (inactive)
C[N+](C)(C)CCCC[C@@H]1NC(=O)[C@@H]2C[C@H](C(=O)NCc3ccc(F)cc3)[C@H](c3ccc(O)cc3)N2C1=O	-0.635	-0.43 (inactive)	-0.307	-0.0662	0.413	0.933	0.873	-0.636	0.189	0.607	0.928	-0.321	0.951	-0.965	1.34	1.6	0.526	0.0338	-0.3	-0.41 (inactive)
COc1ccc(C(=O)Nc2ccc3c(c2)[C@@]2(O[C@H](CCO)[C@@H]([Si](C)(C)c4ccc(OC)cc4)[C@@H]2C)C(=O)N3Cc2ccccc2)cc1	-0.351	0.004 (inactive)	-0.0647	-0.0357	0.124	0.88	0.556	0.973	0.268	0.637	0.829	0.989	0.397	0.592	1.25	1.45	-1.3	0.792	0.413	-0.585 (inactive)
COCCOC(=O)N1C(=O)[C@@]2(c3cc(C#Cc4ccc(OC)cc4)ccc31)[C@H](c1ccc(OCCO)cc1)N1[C@H](c3ccccc3)[C@H](c3ccccc3)OC(=O)[C@H]1[C@@H]2C(=O)NC[C@H](O)c1ccccc1	0.314	0.217 (inactive)	0.154	0.0022	0.471	0.575	0.511	1.3	0.311	1.16	1.2	1.17	1.32	0.941	1.33	1.19	-0.936	0.979	1.05	-0.563 (inactive)
C=C(COC)/C(=C/C[C@@H](OC(C)=O)c1ccccc1OCCO)c1cnc2ccccc2c1	-0.209	0.72 (inactive)	0.199	-0.084	0.776	1.09	0.542	1.17	0.765	0.995	0.782	1.06	0.423	0.0866	1.43	1.12	-0.159	1.54	1.2	-1.47 (inactive)
CCOC(=O)C1=CC[C@@H](c2ccc(OC)cc2)N(S(=O)(=O)c2ccc(C)cc2)[C@H]1CC	0.894	-0.0608 (inactive)	0.164	0.0684	0.579	1.85	0.133	1.33	-0.483	1.07	1.17	1.22	0.493	0.993	0.995	0.873	2.69	0.689	0.902	1.24 (inactive)
CCCNC(=O)[C@@]1(c2ccc([N+](=O)[O-])cc2)CC(=O)N(C(C)C)[C@@H]1c1ccc(CO)cc1	0.667	-0.0527 (inactive)	-0.344	-0.0876	0.801	1.7	0.188	-0.626	-1.54	-0.536	0.736	0.143	0.856	-1.19	-0.742	-0.914	-0.837	-0.844	1.19	-0.113 (inactive)
CCOC(=O)C[C@H]1[C@H](OC(=O)Cc2ccc3c(c2)OCO3)[C@@H](NC(=O)Cc2ccc(OC)cc2)c2cc(OCCCO)ccc2N1C(=O)Cc1ccc(OC)cc1	0.635	0.472 (inactive)	-0.143	-0.172	0.263	0.428	0.0995	0.323	-0.0366	-0.117	0.247	0.173	-0.113	0.239	-0.147	-0.0689	1.39	0.0681	-0.002	-0.127 (inactive)
CN1C(=O)[C@@H]2[C@@H](CC(COc3ccccc3)=C3[C@@H](CCc4ccccc4)OB(O)C[C@@H]32)C1=O	-0.062	0.581 (inactive)	0.135	-0.0073	0.229	0.71	0.809	0.31	-0.102	-0.0514	-0.526	-0.211	-0.175	0.48	0.127	-0.0572	0.208	-0.0163	0.469	-0.326 (inactive)
CN(C)CCCCNC(=O)[C@H]1C[C@H]2C(=O)N3CCC[C@H]3C(=O)N2[C@H]1c1cccc(OCCO)c1	-0.115	1.68 (inactive)	0.234	-0.117	0.519	1.12	0.392	1.04	-0.52	0.794	1.96	0.74	1.02	0.311	1.21	0.382	-0.159	0.365	1.15	0.83 (inactive)
COC(=O)[C@@]1(Cc2ccc(F)cc2)[C@H]2c3cc(C(=O)N(C)C)n(CCc4ccc(O)c(O)c4)c3C[C@H]2CN1C(=O)c1ccccc1	0.508	0.964 (inactive)	0.0807	0.256	0.863	3.26	0.541	0.0409	-0.938	0.227	-0.0012	1.18	0.512	0.823	-0.123	-0.72	0.987	-0.08	0.528	0.569 (inactive)
